According to the supplement of paper PMC10646978:
± gives the standard deviation.

How the values were obtained:
Conditions in all cases: modulator concentration 10 µM
[1] = tested on: RAW-Dual (murine macrophage reporter line); test: NF-kB reporter (SEAP) activity fold change vs agonist alone; higher = enhanced NF-kB activity
Procedure, shortened: (§1)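 In 384-well plates holding 50 000 RAW-Dual murine macrophage reporter cells per well, compound at 10 μM final was pre-incubated for 1 hour at 37 °C, after which a PRR agonist was added overnight. Supernatant SEAP read with QUANTI-Blue at 620 nm absorbance reported NF-κB, and Lucia luciferase read with QUANTI-Luc luminescence reported IRF. Fold change values come from dividing each reporter signal by the mean of agonist-only control wells on the same plate, averaged over replicate plates with propagated errors.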

[2] = tested on: RAW-Dual (murine macrophage reporter line); test: IRF reporter (Lucia luciferase) activity fold change vs agonist alone; higher = enhanced IRF activity
Procedure, shortened: as §1

[3] = tested on: RAW-Dual (murine macrophage reporter line); test: viability score (confluency relative to resting cells, overnight) (fraction); higher = more viable, active = viable (0.7 or more)
Procedure, shortened: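 A compound met the cutoff when both of two confluency masks exceeded 70% of resting cells. Those masks were made with IncuCyte software from IncuCyte images of RAW-Dual macrophages treated overnight at 10 μM final. This is the basis of the viability score, which is confluency relative to resting cells.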

[4] = agonist: CpG ODN 1826 0.5 ug/mL

| SMILES | NF-kB reporter [1, 4] | NF-kB reporter ([1]; agonist: LPS 0.1 ug/mL) | NF-kB reporter ([1]; agonist: MPLA […]) | IRF reporter ([2]; agonist: 3'3'-cGAMP 10 ug/mL) | IRF reporter ([2]; agonist: LPS 0.1 ug/mL) | IRF reporter ([2]; agonist: MPLA […]) | viability score [3] |
| --- | --- | --- | --- | --- | --- | --- | --- |
| CCOc1ccccc1NC(=O)Nc1ccc2c(c1)CC(=O)N2CC | 1.17 ± 0.083 | 0.945 ± 0.092 | 0.998 ± 0.028 | 0.694 ± 0.037 | 0.844 ± 0.077 | 0.797 ± 0.089 | 0.998 (active) |
| CCOC(=O)c1ccccc1NC(=O)CN(c1cc(Cl)ccc1OC)S(C)(=O)=O | 1.02 ± 0.15 | 1.09 ± 0.067 | 0.897 ± 0.054 | 1.02 ± 0.029 | 1.38 ± 0.2 | 1.14 ± 0.14 | 1.01 (active) |
| O=C(C=Cc1ccc2c(c1)OCO2)NCc1ccccn1 | 0.994 ± 0.16 | 1.08 ± 0.089 | 0.897 ± 0.069 | 0.933 ± 0.041 | 1.27 ± 0.27 | 1.28 ± 0.15 | 0.994 (active) |
| CC(C)Cn1cc(Cl)c(=O)n(CC(C)C)c1=O | 1.12 ± 0.068 | 1 ± 0.11 | 1.01 ± 0.056 | 1.03 ± 0.037 | 1 ± 0.066 | 0.991 ± 0.19 | 0.996 (active) |
| COC(=O)[C@]12CCC(C)(C)C[C@H]1[C@H]1C(=O)C=C3[C@@]4(C)C=C(C#N)C(=O)C(C)(C)[C@@H]4CC[C@@]3(C)[C@]1(C)CC2 | 0.0752 ± 0.0037 | 0.294 ± 0.025 | 0.937 ± 0.086 | 0.0972 ± 0.012 | 0.571 ± 0.071 | 0.585 ± 0.14 | 0.246 (inactive) |
| COc1ccccc1OCC(=O)NCC1CCN(C(C)C)CC1 | 1.12 ± 0.062 | 1.07 ± 0.099 | 0.92 ± 0.049 | 1.09 ± 0.099 | 1.13 ± 0.21 | 1.05 ± 0.34 | 0.991 (active) |
| CC1(C)C(=O)C2CC3(O)C4=CC(=O)OC(c5ccoc5)C4(C)CCC3C(C)(C2=O)C1CC(=O)O (stereo not drawn) | 0.99 ± 0.056 | 1.04 ± 0.064 | 1.01 ± 0.081 | 0.997 ± 0.035 | 1.51 ± 0.13 | 1.25 ± 0.14 | 0.996 (active) |
| Cc1c(Cl)ccc2c1NC(C(=O)O)C1CC=CC21 (stereo not drawn) | 0.814 ± 0.045 | 1.05 ± 0.092 | 0.755 ± 0.063 | 0.615 ± 0.034 | 1.19 ± 0.091 | 1.13 ± 0.099 | 0.994 (active) |
| CC(=O)OC1(C(C)=O)CCC2C3C=C(C)C4=CC(=O)CCC4(C)C3CCC21C (stereo not drawn) | 1.18 ± 0.088 | 1.08 ± 0.054 | 1.21 ± 0.026 | 1.04 ± 0.069 | 0.875 ± 0.1 | 0.986 ± 0.14 | 0.995 (active) |
